Results from the supplement of paper PMC9446081.
± gives the standard deviation of the averaged measurements.

Experiments:
Assay in all cases: relative enzymatic activity vs untreated control (fraction); higher = less inhibition
Conditions in all cases: 100 µM; incubation time: 2 h at 37 C
DNA gyrase = system: DNA gyrase
Description: (§1)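 In vitro enzymatic inhibition assays (ProFoldin kits) for 12 purified essential E. coli enzymes or complexes, each treated with 218 active antibacterial compounds at 100 µM for 2 h at 37°C. Read-outs were fluorescence or absorbance (phosphate detection, dye binding), converted to activity via standard curves and expressed relative to untreated DMSO controls.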

DNA helicase = DNA helicase (UniProt P0ACB1)
Chain of DNA helicase (P0ACB1 whole entry): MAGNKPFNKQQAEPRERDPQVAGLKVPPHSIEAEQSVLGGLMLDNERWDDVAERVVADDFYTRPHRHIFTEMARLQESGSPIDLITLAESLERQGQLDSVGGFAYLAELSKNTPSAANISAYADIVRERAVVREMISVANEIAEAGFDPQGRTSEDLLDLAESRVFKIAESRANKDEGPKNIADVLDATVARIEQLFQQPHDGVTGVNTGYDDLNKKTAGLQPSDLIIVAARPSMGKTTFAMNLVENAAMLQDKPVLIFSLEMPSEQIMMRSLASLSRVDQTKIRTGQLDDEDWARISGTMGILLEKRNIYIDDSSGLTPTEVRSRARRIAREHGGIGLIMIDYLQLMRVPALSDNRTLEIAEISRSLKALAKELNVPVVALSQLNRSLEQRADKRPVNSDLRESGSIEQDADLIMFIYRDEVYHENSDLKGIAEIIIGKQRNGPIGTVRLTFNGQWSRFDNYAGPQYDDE
Description: as §1

DNA ligase = DNA ligase (UniProt B1XA82)
Chain of DNA ligase (B1XA82 whole entry): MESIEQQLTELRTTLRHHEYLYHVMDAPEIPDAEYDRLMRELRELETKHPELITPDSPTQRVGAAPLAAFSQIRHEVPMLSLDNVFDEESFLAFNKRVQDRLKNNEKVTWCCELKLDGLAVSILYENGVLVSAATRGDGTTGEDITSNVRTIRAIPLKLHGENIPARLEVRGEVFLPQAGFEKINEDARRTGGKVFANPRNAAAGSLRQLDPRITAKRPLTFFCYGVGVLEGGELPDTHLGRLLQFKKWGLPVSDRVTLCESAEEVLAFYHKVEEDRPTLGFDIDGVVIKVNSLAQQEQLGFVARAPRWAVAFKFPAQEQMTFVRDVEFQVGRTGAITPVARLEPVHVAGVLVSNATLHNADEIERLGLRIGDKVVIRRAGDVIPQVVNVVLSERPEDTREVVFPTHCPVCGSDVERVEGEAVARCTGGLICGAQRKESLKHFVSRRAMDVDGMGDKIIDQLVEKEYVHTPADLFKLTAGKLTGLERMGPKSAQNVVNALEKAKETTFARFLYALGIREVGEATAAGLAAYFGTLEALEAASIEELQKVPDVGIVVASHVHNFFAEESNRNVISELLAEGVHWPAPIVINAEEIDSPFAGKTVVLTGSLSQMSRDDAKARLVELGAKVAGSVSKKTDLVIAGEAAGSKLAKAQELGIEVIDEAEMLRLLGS
Description: as §1

DNA polymerase = DNA polymerase (UniProt P10443)
Chain of DNA polymerase (P10443 whole entry): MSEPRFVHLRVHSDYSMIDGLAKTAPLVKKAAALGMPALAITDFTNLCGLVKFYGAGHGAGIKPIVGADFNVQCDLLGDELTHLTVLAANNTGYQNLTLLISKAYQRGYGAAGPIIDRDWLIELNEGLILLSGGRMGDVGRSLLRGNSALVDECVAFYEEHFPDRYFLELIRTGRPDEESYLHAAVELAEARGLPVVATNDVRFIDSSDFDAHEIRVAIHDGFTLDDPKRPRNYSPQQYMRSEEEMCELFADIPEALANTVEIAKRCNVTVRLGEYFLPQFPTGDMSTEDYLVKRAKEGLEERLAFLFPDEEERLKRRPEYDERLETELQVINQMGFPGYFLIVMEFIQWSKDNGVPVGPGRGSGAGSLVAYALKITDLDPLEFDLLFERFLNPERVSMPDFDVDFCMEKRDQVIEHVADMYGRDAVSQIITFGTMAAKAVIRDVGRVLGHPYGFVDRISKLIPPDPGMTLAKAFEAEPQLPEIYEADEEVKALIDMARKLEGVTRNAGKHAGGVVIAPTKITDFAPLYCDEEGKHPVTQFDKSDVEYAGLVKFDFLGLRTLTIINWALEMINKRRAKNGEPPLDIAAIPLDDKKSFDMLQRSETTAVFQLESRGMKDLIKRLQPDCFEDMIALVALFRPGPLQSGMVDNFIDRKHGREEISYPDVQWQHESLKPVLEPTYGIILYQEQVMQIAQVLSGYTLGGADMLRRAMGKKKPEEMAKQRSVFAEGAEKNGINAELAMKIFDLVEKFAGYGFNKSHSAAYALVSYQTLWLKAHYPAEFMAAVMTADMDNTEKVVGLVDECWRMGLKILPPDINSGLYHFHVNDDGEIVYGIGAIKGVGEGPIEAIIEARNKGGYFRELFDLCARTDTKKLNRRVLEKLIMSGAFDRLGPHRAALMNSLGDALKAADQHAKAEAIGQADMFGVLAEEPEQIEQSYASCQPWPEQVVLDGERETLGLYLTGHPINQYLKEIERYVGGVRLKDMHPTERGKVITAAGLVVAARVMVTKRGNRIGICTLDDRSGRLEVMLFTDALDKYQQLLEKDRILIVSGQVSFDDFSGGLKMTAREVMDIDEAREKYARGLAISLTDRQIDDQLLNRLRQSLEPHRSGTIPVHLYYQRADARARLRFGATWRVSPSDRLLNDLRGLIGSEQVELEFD
Description: as §1

DNA primase = DNA primase (UniProt P0ABS7)
Chain of DNA primase (P0ABS7 whole entry): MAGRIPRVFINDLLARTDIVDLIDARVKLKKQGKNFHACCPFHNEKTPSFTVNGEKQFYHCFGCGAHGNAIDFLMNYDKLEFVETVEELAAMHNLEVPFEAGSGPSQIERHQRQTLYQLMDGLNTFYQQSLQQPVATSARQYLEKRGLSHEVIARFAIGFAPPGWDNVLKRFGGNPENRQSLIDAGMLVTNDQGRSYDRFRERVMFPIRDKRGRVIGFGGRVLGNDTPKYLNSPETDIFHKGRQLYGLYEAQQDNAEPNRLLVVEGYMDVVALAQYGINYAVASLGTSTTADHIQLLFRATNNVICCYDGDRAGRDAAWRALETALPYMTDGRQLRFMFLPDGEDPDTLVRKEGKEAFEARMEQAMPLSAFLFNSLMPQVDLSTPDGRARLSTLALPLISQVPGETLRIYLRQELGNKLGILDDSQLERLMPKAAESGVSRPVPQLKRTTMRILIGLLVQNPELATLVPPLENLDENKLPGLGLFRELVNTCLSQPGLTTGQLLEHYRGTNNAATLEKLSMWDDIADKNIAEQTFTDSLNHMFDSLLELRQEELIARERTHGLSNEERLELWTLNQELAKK
Description: as §1

GlmU = GlmU (UniProt A7ZTU1)
Chain of GlmU (A7ZTU1 whole entry, looked up): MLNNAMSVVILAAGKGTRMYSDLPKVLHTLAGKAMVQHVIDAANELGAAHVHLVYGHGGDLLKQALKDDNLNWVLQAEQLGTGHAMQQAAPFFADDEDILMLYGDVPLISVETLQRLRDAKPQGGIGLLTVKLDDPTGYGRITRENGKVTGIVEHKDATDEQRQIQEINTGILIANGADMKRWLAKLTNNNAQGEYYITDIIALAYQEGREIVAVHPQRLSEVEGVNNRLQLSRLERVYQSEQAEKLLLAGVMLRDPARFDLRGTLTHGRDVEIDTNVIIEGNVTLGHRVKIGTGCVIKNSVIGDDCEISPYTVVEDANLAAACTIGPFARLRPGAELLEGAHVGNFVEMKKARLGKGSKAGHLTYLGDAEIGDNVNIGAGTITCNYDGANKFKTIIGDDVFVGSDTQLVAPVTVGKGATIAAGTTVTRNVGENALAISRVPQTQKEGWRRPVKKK
Description: as §1

Guanlyate kinase = Guanlyate kinase (UniProt Q0TBG1)
Chain of Guanlyate kinase (Q0TBG1 whole entry): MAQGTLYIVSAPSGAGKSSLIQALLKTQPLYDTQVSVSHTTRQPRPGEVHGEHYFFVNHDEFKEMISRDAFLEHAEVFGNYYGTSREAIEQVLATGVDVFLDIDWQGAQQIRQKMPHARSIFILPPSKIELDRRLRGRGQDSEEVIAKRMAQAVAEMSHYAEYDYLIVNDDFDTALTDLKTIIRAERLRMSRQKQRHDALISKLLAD
Description: as §1

MurA = MurA (UniProt Q3YX52)
Chain of MurA (Q3YX52 whole entry): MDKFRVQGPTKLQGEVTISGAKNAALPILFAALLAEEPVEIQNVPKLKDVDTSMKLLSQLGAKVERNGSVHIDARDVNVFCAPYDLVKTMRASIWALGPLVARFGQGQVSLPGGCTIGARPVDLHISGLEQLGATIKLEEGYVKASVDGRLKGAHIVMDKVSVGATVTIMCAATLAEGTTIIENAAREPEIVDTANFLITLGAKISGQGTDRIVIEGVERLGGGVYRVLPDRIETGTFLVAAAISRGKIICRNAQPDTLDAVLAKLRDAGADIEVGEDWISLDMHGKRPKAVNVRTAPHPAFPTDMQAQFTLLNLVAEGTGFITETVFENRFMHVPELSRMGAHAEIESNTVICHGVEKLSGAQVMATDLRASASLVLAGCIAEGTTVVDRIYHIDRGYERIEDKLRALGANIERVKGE
Description: as §1

MurD = biological target: T1, MurD (UniProt P14900)
T1 sequence (whole entry): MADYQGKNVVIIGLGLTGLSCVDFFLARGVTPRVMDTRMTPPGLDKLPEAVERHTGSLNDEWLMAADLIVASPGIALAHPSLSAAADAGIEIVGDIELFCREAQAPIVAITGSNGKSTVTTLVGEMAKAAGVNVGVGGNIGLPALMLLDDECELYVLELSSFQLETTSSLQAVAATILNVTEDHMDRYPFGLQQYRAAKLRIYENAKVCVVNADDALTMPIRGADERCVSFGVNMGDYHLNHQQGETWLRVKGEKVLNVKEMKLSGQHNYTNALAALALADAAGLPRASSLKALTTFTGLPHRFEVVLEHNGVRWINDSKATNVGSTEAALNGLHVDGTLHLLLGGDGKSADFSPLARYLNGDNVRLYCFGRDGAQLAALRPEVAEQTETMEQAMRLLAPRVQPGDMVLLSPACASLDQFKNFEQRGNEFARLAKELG
Description: as §1

MurF = biological target: T2, MurF (UniProt P11880)
T2 sequence (whole entry): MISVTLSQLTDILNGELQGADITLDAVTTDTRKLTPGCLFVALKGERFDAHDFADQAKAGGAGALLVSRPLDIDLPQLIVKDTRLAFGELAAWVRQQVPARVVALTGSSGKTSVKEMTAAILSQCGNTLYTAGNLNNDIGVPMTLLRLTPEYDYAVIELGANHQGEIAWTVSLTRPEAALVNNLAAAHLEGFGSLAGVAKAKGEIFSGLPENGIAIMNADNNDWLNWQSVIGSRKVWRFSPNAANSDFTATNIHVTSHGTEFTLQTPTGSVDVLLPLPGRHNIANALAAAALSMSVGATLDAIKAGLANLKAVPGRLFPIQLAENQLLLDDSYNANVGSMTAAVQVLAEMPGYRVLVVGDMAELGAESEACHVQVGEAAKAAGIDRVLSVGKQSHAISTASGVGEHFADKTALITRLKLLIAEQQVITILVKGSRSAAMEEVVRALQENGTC
Description: as §1

RNA polymerase = system: RNA polymerase
Description: as §1

Row | SMILES | relative enzymatic activity (DNA gyrase) | relative enzymatic activity (DNA helicase) | relative enzymatic activity (DNA ligase) | relative enzymatic activity (DNA polymerase) | relative enzymatic activity (DNA primase) | relative enzymatic activity (GlmU) | relative enzymatic activity (Guanlyate kinase) | relative enzymatic activity (MurA) | relative enzymatic activity (MurD) | relative enzymatic activity (MurF) | relative enzymatic activity (RNA polymerase)
1 | CN1CCN(c2c(F)cc3c(=O)c(C(=O)O)cn4c3c2SCC4)CC1 | 0.0039 ± 0.0055 | 0.623 ± 0.2 | 1.02 ± 0.03 | 1.21 ± 0.25 | 0.807 ± 0.022 | 0.952 ± 0.026 | 0.926 ± 0.19 | 0.7644 ± 0.0074 | 0.608 ± 0.44 | 0.899 ± 0.27 | 0.844 ± 0.023
2 | CCC1OC(=O)C(C)C(OC2CC(C)(OC)C(O)C(C)O2)C(C)C(OC2OC(C)CC(N(C)C)C2O)C(C)(O)CC(C)CN(C)C(C)C(O)C1(C)O (stereo not drawn) | 1.09 ± 0.048 | 0.601 ± 0.15 | 1.06 ± 0.2 | 1.11 ± 0.15 | 0.712 ± 0.2 | 1.09 ± 0.14 | 1.04 ± 0.034 | 0.766 ± 0.061 | 0.572 ± 0.39 | 0.964 ± 0.17 | 0.843 ± 0.027
3 | CC(C)(O/N=C(\C(=O)N[C@@H]1C(=O)N2C(C(=O)O)=C(C[N+]3(CCNC(=O)c4ccc(O)c(O)c4Cl)CCCC3)CS[C@H]12)c1csc(N)n1)C(=O)O | 0.401 ± 0.11 | 0.506 ± 0.075 | 0.933 ± 0.058 | 1.05 ± 0.32 | 0.753 ± 0.013 | 0.92 ± 0.062 | 0.834 ± 0.094 | 0.0569 ± 0.016 | 0.515 ± 0.35 | 1.01 ± 0.23 | 0.672 ± 0.082
4 | CON=C(C(=O)NC1C(=O)N2C(C(=O)OCOC(=O)C(C)(C)C)=C(C=Cc3scnc3C)CSC12)c1csc(N)n1 (stereo not drawn) | 0.894 ± 0.26 | 0.379 ± 0.064 | 1.24 ± 0.4 | 1.24 ± 0.33 | 0.894 ± 0.029 | 0.914 ± 0.031 | 0.794 ± 0.14 | 0.253 ± 0.062 | 0.568 ± 0.41 | 0.893 ± 0.24 | 0.872 ± 0.034
5 | CC[C@H]1OC(=O)C[C@@H](O)[C@H](C)[C@@H](O[C@@H]2O[C@H](C)C[C@H](N(C)C)[C@H]2O)[C@@H](CC=O)C[C@@H](C)C(=O)/C=C/[C@]2(C)O[C@H]2[C@@H]1C | 0.781 ± 0.33 | 0.296 ± 0.13 | 0.912 ± 0.064 | 1.17 ± 0.26 | 0.854 ± 0.017 | 1.0039 ± 0.00034 | 0.968 ± 0.11 | 0.673 ± 0.17 | 0.55 ± 0.38 | 1.06 ± 0.2 | 0.864 ± 0.08
6 | CNC1C(OC2C(OC3C(O)C(O)C(NC(=N)N)C(O)C3NC(=N)N)OC(C)C2(O)CO)OC(CO)C(O)C1O.O=S(=O)(O)O (stereo not drawn) | 0.78 ± 0.53 | 0.565 ± 0.13 | 1.11 ± 0.19 | 1.38 ± 0.47 | 0.716 ± 0.22 | 0.982 ± 0.09 | 1.02 ± 0.063 | 0.635 ± 0.0086 | 0.65 ± 0.44 | 0.944 ± 0.15 | 0.953 ± 0.083
7 | CN(C)CCOC(c1ccccc1)c1ccccc1.Cn1c(=O)c2[nH]c(Cl)nc2n(C)c1=O | 0.811 ± 0.45 | 0.604 ± 0.17 | 1.01 ± 0.12 | 1.32 ± 0.34 | 0.75 ± 0.22 | 0.939 ± 0.018 | 1.05 ± 0.066 | 0.697 ± 0.022 | 0.596 ± 0.39 | 0.534 ± 0.75 | 0.923 ± 0.069
8 | CN(C)c1ccc(O)c2c1C[C@@H]1C[C@@H]3[C@@H](N(C)C)C(=O)C(C(N)=O)=C(O)[C@]3(O)C(=O)[C@H]1C2=O | 0.00646 ± 0.0091 | 0.123 ± 0.0035 | 0.699 ± 0.021 | 0.021 ± 0.0081 | 0.424 ± 0.027 | 0.655 ± 0.21 | 0.152 ± 0.014 | 0.0751 ± 0.025 | 0.665 ± 0.43 | 1.21 ± 0.043 | 0.00236 ± 0.0021
9 | CC(=O)OCC1=C(C(=O)[O-])N2C(=O)C(NC(=O)Cc3cccs3)C2SC1.[Na+] (stereo not drawn) | 0.626 ± 0.6 | 0.395 ± 0.012 | 1.26 ± 0.12 | 1.09 ± 0.26 | 0.713 ± 0.036 | 1 ± 0.084 | 0.974 ± 0.057 | 0.0754 ± 0.023 | 0.597 ± 0.38 | 0.958 ± 0.23 | 0.622 ± 0.13
10 | CCOC(=O)OC(C)OC(=O)C1N2C(=O)C(NC(=O)C(N)c3ccccc3)C2SC1(C)C.Cl (stereo not drawn) | 0.992 ± 0.22 | 0.463 ± 0.04 | 0.901 ± 0.089 | 1.09 ± 0.16 | 0.841 ± 0.011 | 1.04 ± 0.033 | 0.975 ± 0.026 | 0.82 ± 0.1 | 0.598 ± 0.42 | 0.981 ± 0.23 | 0.803 ± 0.031
11 | O=C(NC(CO)C(O)c1ccc([N+](=O)[O-])cc1)C(Cl)Cl (stereo not drawn) | 1.08 ± 0.086 | 0.453 ± 0.012 | 0.947 ± 0.19 | 1.34 ± 0.4 | 0.725 ± 0.2 | 0.972 ± 0.052 | 1.04 ± 0.047 | 0.8 ± 0.18 | 0.548 ± 0.34 | 0.96 ± 0.2 | 0.86 ± 0.028
12 | CCn1cc(C(=O)O)c(=O)c2cc(F)c(N3CCNCC3)cc21 | 0.00604 ± 0.0086 | 0.468 ± 0.034 | 0.906 ± 0.16 | 1.37 ± 0.53 | 0.659 ± 0.12 | 1.01 ± 0.015 | 1.01 ± 0.11 | 0.799 ± 0.017 | 0.573 ± 0.36 | 0.977 ± 0.21 | 0.849 ± 0.075
13 | CCn1cc(C(=O)O)c(=O)c2cc(F)c(N3CCNC(C)C3)c(F)c21.Cl (stereo not drawn) | 0.0253 ± 0.036 | 0.786 ± 0.38 | 1.442 ± 0.0066 | 1.29 ± 0.3 | 0.712 ± 0.2 | 1.09 ± 0.16 | 1 ± 0.097 | 0.728 ± 0.031 | 0.577 ± 0.38 | 0.554 ± 0.78 | 1.16 ± 0.36
14 | Oc1c(Cl)cc(Cl)c(Cl)c1Cc1c(O)c(Cl)cc(Cl)c1Cl | 0.191 ± 0.12 | 0.06883 ± 0.00038 | 0.514 ± 0.1 | 0.222 ± 0.019 | 0.436 ± 0.0013 | 1.07 ± 0.11 | 0.162 ± 0.0089 | 0.899 ± 0.6 | 1.25 ± 0.89 | 0.446 ± 0.1 | 0.293 ± 0.0084
15 | CON=C(C(=O)N[C@@H]1C(=O)N2C(C(=O)OCOC(=O)C(C)(C)C)=C(C=Cc3scnc3C)CS[C@H]12)c1csc(N)n1 | 0.622 ± 0.19 | 0.322 ± 0.0034 | 0.899 ± 0.1 | 0.496 ± 0.7 | 0.83003 ± 0.00016 | 0.838 ± 0.01 | 0.842 ± 0.11 | 0.335 ± 0.12 | 0.147 ± 0.21 | 0.855 ± 0.25 | 0.945 ± 0.2
16 | C[C@H]1COc2c(C3(N)CC3)c(F)cc3c(=O)c(C(=O)O)cn1c23 | 0.0356 ± 0.05 | 0.447 ± 0.079 | 0.801 ± 0.074 | 0.5 ± 0.7 | 0.8435 ± 0.0058 | 0.995 ± 0.012 | 0.991 ± 0.021 | 0.619 ± 0.16 | 0.578 ± 0.38 | 0.946 ± 0.25 | 0.861 ± 0.087
17 | CC[C@H]1OC(=O)[C@H](C)[C@@H](O[C@H]2C[C@@](C)(OC)[C@@H](O)[C@H](C)O2)[C@H](C)[C@@H](O[C@@H]2O[C@H](C)C[C@H](N(C)C)[C@H]2O)[C@](C)(O)C[C@@H](C)CN(C)[C@H](C)[C@@H](O)[C@]1(C)O | 0.608 ± 0.34 | 0.527 ± 0.072 | 0.871 ± 0.086 | 1.04 ± 0.12 | 0.836 ± 0.027 | 0.99 ± 0.031 | 0.865 ± 0.079 | 0.746 ± 0.079 | 0.58 ± 0.37 | 0.95 ± 0.23 | 0.897 ± 0.19
18 | O=c1[nH]c(=O)n([C@H]2C[C@H](O)[C@@H](CO)O2)cc1F | 0.574 ± 0.53 | 0.629 ± 0.23 | 0.789 ± 0.18 | 1.15 ± 0.27 | 0.8368 ± 0.0026 | 0.979 ± 0.066 | 0.927 ± 0.06 | 0.762 ± 0.13 | 0.584 ± 0.38 | 0.953 ± 0.23 | 0.7944 ± 0.0043
